HT1080-NT tox: qHTS for induction of synthetic lethality in tumor cells producing 2HG: qHTS for the HT-1080-NT fibrosarcoma cell line; HT-1080-NT fibrosarcoma viability, CellTiter-Glo ATP luminescence, 48 h; Potency, µM (top dose mostly 46.1 µM), hits mostly cytotoxic; 1.6% of 360,000 active; AID 686970, 2013;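 note: NT is the 2HG producing partner of a matched IDH1 knockdown line; nearly all actives have a fitted effect of over 55% in size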
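HT-1080-NT fibrosarcoma cells (2HG-overproducing), 750 cells/well in RPMI with 5% FBS, dosed after 2 h and incubated 48 h at 37C. CellTiter-Glo luminescence normalized to DMSO and no-cell wells; concentration-response curves fitted and classed.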
HT1080 IDH1KD tx: qHTS for induction of synthetic lethality in tumor cells producing 2HG: qHTS for the HT-1080-IDH1KD cell line. HT-1080 IDH1 knockdown viability, ATP luminescence, 48 h. Potency, µM (highest dose often 46.1 µM), actives largely listed as cytotoxic. 2% of 360,000 active. AID 686971, 2013
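IDH1KD HT-1080 cells, 750/well, RPMI + 5% FBS; compound pinned after 2 h settling; 48 h, 37 °C; CellTiter-Glo luminescence; % activity normalised to DMSO and no-cell wells; curves fitted, classed by r2 and efficacy.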
IL1B secr inh: qHTS for Inhibitors of Inflammasome Signaling: IL-1-beta AlphaLISA Primary Screen | THP-1 LPS/ATP IL-1B secretion, AlphaLISA, 16 h; active compounds read low | activity change, % at 57.5 µM | 4.7% of 360,000 active; in the data active = activity change below about -50%; inconclusive = mostly about -30% to -49%
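THP-1 cells pretreated 1 hr with compounds (up to 57.5 uM final), then stimulated with LPS (250 ng/mL final) plus ATP (1.25 mM final); secreted IL-1B measured by AlphaLISA after 16 hr, decreased signal indicating inhibition.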
DT40 TDP1 CPT: qHTS for Inhibitors of human tyrosyl-DNA phosphodiesterase 1 (TDP1): qHTS in cells in presence of CPT | chicken DT40 Tdp1-/-;hTDP1 cells + 20 nM CPT, ATP luminescence, 48 h | Potency, µM (top dose mostly 46.2 µM), hits mostly inhibitors | 12% of 420,000 active | AID 686979, 2013; note: nearly all actives have a fitted effect of over 55% in size
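Cell growth measured by CellTiter-Glo luminescence after a minimum 48 h, 37 C compound exposure with 20 nM CPT in Tdp1-knockout DT40 cells stably expressing hTDP1, seeded 400/well; qHTS titration format.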
ELG1 repair inh: qHTS screen for small molecules that inhibit ELG1-dependent DNA repair in human embryonic kidney (HEK293T) cells expressing luciferase-tagged ELG1. HEK293T ELG1-luciferase reporter, luminescence, 16 h; DNA damage induced by 5-fluorouridine. Potency, µM (series often up to 46.1 µM), most hits filed as inhibitors. 2.3% of 330,000 active. AID 504467, 2011; note: nearly all actives have a fitted effect of over 55% in size
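Luminescence from the luciferase reporter, measured 30 min after ONE-Glo reagent at room temperature, was the read-out. Beforehand, 2,000 cells per well were exposed for 16 hr at 37 °C to 5-fluorouridine together with compound or vehicle.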
DT40 TDP1 no CPT: qHTS for Inhibitors of human tyrosyl-DNA phosphodiesterase 1 (TDP1): qHTS in cells in absence of CPT; Potency, µM (top dose mostly 46.2 µM), most hits filed as inhibitors; DT40 Tdp1-/- hTDP1 cells, no CPT, ATP luminescence, 48 h; AID 686978, 2013; 15% of 420,000 active; note: nearly all actives have a fitted effect of over 55% in size
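A cellular qHTS used chicken DT40 cells lacking endogenous Tdp1 but carrying stably transfected human TDP1. Compounds were applied without camptothecin, and cell growth kinetics were judged by ATP-dependent luminescence after ≥48 hr.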
Hits are given with their value; 0 = inactive; ? = inconclusive; - = not tested or not shown; [ ] = another dose, or the depositor's remark. In the library only some 19% were active in any assay of this set; here they are far more common. Unless noted, calls come from the whole dose curve; as a rule, active = well fitted curve in the direction sought with a large enough effect; inconclusive = small, poorly fitted or top-dose-only effect, or another doubt; inactive = no such curve, though single readings can be large; an effect the other way counts as inactive or inconclusive.

SMILES	HT1080-NT tox	HT1080 IDH1KD tx	IL1B secr inh	DT40 TDP1 CPT	ELG1 repair inh	DT40 TDP1 no CPT
CCC1=Nc2cc(C(=O)N3CCCCC3)ccc2Sc2ccc(C)cc21	0	0	0	0	0	?
Cc1ccccc1OCC(=O)NCC(=O)OC(c1ccccc1)c1ccccc1	-	-	-	0	-	0
N=C(N1CCCc2ccccc21)N1CCCc2ccccc21	?	?	0	16µM	-	21µM
Cc1cc(C)c(Cn2ncn(-c3ccc(Br)cc3)c2=O)c(C)c1	0	0	0	0	0	0
Cc1ccc(NC(=O)Cn2c(=O)ccc3cc(S(=O)(=O)N4CCCC4)ccc32)cc1C	-	-	-	0	-	0
O=C(CSc1ncnc2scc(-c3ccc(F)cc3)c12)c1ccc2c(c1)OCCO2	0	0	0	21µM	?	18µM
Cc1ccc(Cn2nnc3c(=O)n(CC(=O)N4CCN(c5ccccc5)CC4)cnc32)cc1	0	0	?	21µM	15µM	?
CCc1nc2ccc(C(=O)NCc3ccc(OC)cc3)cn2c1N(CC)CCOC	0	0	0	15µM	-	?
CSCC[C@H](NC(=O)OC(C)(C)C)C(=O)N/N=C/c1cccc2cccnc12	0	?	0	26µM	?	21µM
CC1(C(=O)Nc2ccccc2F)CCN1C(=O)Cc1cc(F)ccc1F (centres undefined)	0	0	0	0	-	?
O=C(CCN1C(=O)C2C3CCC(C3)C2C1=O)OCC(=O)c1cccc([N+](=O)[O-])c1 (centres undefined)	0	0	0	0	0	0
CCOc1cc(-c2nnc(SCC(=O)NCCCOC)nc2-c2ccc(OC)c(OCC)c2)ccc1OC	-	-	-	0	-	?
Cc1ccc(S(=O)(=O)N(CC2CO2)c2cccc([N+](=O)[O-])c2)cc1 (centres undefined)	?	?	0	12µM	?	23µM
Cc1ccc(-n2ncc3c(NCC(C)C)ncnc32)c(C)c1	-	-	-	23µM	-	?
NC(c1csc(Nc2cnccn2)n1)C1CCCCC1 (centres undefined)	0	0	0	23µM	-	0
CC(/C=N/NC(=O)Cc1cccs1)=C\c1ccco1	0	0	0	?	?	?
C[C@H]1NC(=O)[C@]2(C)[C@@H](c3ccccc3)[C@H]3COc4ccccc4[C@H]3N2C1=O	0	0	0	0	-	0
CCC(C)OC(=O)c1[nH]c2c(c1C)C(=O)CC(c1ccc(N(C)C)cc1)C2 (centres undefined)	?	23µM	0	23µM	?	15µM
COc1ccc(OC)c(C2=Nn3c(nnc3-c3cccc(OC(C)C)c3)SC2)c1	0	0	0	13µM	?	12µM
CCOC(=O)[C@]12CCC=C1N(Cc1ccco1)C(=O)[C@H](CC(=O)N1CCOCC1)C2	0	0	0	0	-	0
CCOC(=O)CSc1nc2c(sc(=S)n2-c2ccc(CC)cc2)c(=O)[nH]1	0	0	0	0	0	?
CC(=O)c1ccc(-c2ccc(C(=O)NCC(c3ccc(F)cc3)N3CCOCC3)o2)cc1 (centres undefined)	0	0	0	0	0	?

Screening results deposited in PubChem BioAssay by National Center for Advancing Translational Sciences (NCATS).
